This passage reports activation, Potency and viability results from PubChem BioAssay (NCATS).

“And” between values parts separate entries of the source, which are not always exact repeats. Identical values can stand only once. Records with an inconclusive call do not appear. A number with no mark means an inactive call. The source made the active and inactive calls. Calls follow the shape of the dose curve; as a rule, active = well fitted curve in the direction sought with a large enough effect; inconclusive = small, poorly fitted or top-dose-only effect, or another doubt; inactive = no such curve, though single readings can be large; an effect the other way counts as inactive or inconclusive.

Assay [1] deals with Cellular tumor antigen p53 (Homo sapiens) (UniProt P04637). The assay is described as follows: Primary qHTS for small molecule compounds that upregulate eGFP-tagged delta133p53alpha (in N-terminal) cells. (AID 2060322). Also: nearly all actives have a fitted effect of over 75% in size. Also: potency is read from the fitted curve at half-maximal effect.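 As to activation: series mostly up to about 56 µM; 0% = DMSO vehicle and 100% = reference activator.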 Particulars: NCI-H358 eGFP-delta133p53alpha fluorescence, 24 h; activation: stronger effect = higher value. The essentials: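 NCI-H358 cells pre-induced 24 h with 10 ng/ml doxycycline to express N-terminal eGFP-delta133p53alpha, then dosed 24 h at 37C without doxycycline; fixed, Hoechst-stained, GFP intensity by laser scanning cytometry, normalized to DMSO (0%) and 57.5 uM 5-azacytidine (100%).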
Sequence of Cellular tumor antigen p53 (Homo sapiens) (P04637 whole entry, looked up): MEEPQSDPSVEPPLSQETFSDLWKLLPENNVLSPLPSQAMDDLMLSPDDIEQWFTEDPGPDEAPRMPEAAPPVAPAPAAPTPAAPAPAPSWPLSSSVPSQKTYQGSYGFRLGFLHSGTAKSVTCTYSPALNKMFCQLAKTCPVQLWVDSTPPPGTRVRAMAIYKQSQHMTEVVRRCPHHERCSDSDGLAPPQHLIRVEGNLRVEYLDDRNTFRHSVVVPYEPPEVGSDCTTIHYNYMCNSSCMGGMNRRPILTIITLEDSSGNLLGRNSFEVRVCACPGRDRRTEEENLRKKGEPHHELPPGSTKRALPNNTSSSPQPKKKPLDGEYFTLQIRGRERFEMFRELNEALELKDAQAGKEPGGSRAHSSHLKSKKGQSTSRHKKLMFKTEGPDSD
(qHTS replaces the single test concentration by a dilution series.)

Assay [2] concerns the target Aldehyde dehydrogenase, mitochondrial (Homo sapiens) (UniProt P05091). The experiment in a line: qHTS for Inhibitors of the Aldehyde Dehydrogenase Family (ALDH2) Primary screen (AID 2061308).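 Also: plate controls were vehicle for no effect and reference inhibitor for full effect; nearly all actives have a fitted effect of over 55% in size.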
The nature of assay [3]: BET inhibitor-based combinations targeting novel dependencies in MECOM-rearranged (r) AML: SET-2 cell line (AID 2202231). Also: nearly all actives have a fitted effect of over 35% in size. Also: potency is read from the fitted curve at half-maximal effect.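 As to viability: plate controls were DMSO treated cells for no effect and wells without cells for full effect.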 The following applies: SET-2 AML cells viability, CellTiter-Glo luminescence, 48 h; viability: stronger effect = lower value, concentration not given here. In a few lines:
(§1)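 A 48 hr incubation preceded viability reading by CellTiter-Glo, with 15 min room-temperature development. Dose series had 11 points; normalization used DMSO and empty wells; AUC was computed and mean-centered per line as Z-AUC.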
(Cellular ATP, detected with luciferase, serves as a proxy for viable cell number.)

Assay [4] can be described thus: BET inhibitor-based combinations targeting novel dependencies in MECOM-rearranged (r) AML: OCI-AML3 cell line (AID 2202232). Also: potency is read from the fitted curve at half-maximal effect; nearly all actives have a fitted effect of over 35% in size. Particulars: Potency: OCI-AML3 viability. In a few lines:
as §1

A short description of assay [5]: BET inhibitor-based combinations targeting novel dependencies in MECOM-rearranged (r) AML: HNT-34 cell line (AID 2202234). Also: nearly all actives have a fitted effect of over 35% in size. Also: potency is read from the fitted curve at half-maximal effect. In a few lines: (§2)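 Each compound is tested in an 11-point concentration series against 500 seeded cells/well for 48 hr. The luminescent viability signal is normalized to DMSO and blank wells, then reduced to AUC and a cell-line-centred Z-AUC.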

Assay [6] in a line: BET inhibitor-based combinations targeting novel dependencies in MECOM-rearranged (r) AML: UCSD-AML1 cell line (AID 2202235). Also: nearly all actives have a fitted effect of over 40% in size. Also: potency is read from the fitted curve at half-maximal effect. The essentials: as §2
Assay [7] in a line: BET inhibitor-based combinations targeting novel dependencies in MECOM-rearranged (r) AML: AML-191 cell line (AID 2202236; also: nearly all actives have a fitted effect of over 35% in size; also: potency is read from the fitted curve at half-maximal effect). The essentials: as §1
The nature of assay [8]: BET inhibitor-based combinations targeting novel dependencies in MECOM-rearranged (r) AML: AML-194 cell line (AID 2202237; also: nearly all actives have a fitted effect of over 40% in size; also: potency is read from the fitted curve at half-maximal effect). In a few lines:
as §1

Assay [9] is described as follows: BET inhibitor-based combinations targeting novel dependencies in MECOM-rearranged (r) AML: MV-4-11 cell line (AID 2202233). Also: potency is read from the fitted curve at half-maximal effect; nearly all actives have a fitted effect of over 45% in size. In a few lines: as §2
Assay [10] concerns the target Retinaldehyde dehydrogenase 3 (Homo sapiens) (UniProt P47895). The assay is described as follows: qHTS for Inhibitors of the Aldehyde Dehydrogenase Family (ALDH1A3) Confirmatory screens (AID 2061311). Also: potency is read from the fitted curve at half-maximal effect; nearly all actives have a fitted effect of over 60% in size.
The target is the same in assay [11]. The experiment in a line: qHTS for Inhibitors of the Aldehyde Dehydrogenase Family (ALDH1A3) Primary screen (AID 2061315). Also: potency is read from the fitted curve at half-maximal effect.
Assay [12] has as its target Aldehyde dehydrogenase 1A1 (Homo sapiens) (UniProt P00352). The assay is described as follows: qHTS for Inhibitors of the Aldehyde Dehydrogenase Family (ALDH1A1) Confirmatory screens (AID 2061316). Also: potency is read from the fitted curve at half-maximal effect; nearly all actives have a fitted effect of over 65% in size.
Assay [13] deals with Retinaldehyde dehydrogenase 3 (Homo sapiens) (UniProt P47895). The experiment in a line: qHTS for Inhibitors of the Aldehyde Dehydrogenase Family (ALDH1A3) Validation screen (AID 2061312). Also: nearly all actives have a fitted effect of over 45% in size. Also: potency is read from the fitted curve at half-maximal effect.
In assay [14] the target is Retinal dehydrogenase 2 (Homo sapiens) (UniProt O94788). The assay is described as follows: qHTS for Inhibitors of the Aldehyde Dehydrogenase Family (ALDH1A2) Confirmation screens (AID 2061314). Also: potency is read from the fitted curve at half-maximal effect; nearly all actives have a fitted effect of over 65% in size.

What is called viability is a per cent measure of how many cells are alive, often set against a control. Consider `O=C(/C=C/C=C/c1ccc2c(c1)OCO2)N1CCCCC1`, for which the activation in assay [1] is -7.63%. Moreover, the Potency result in assay [2], in assay [5], in assay [6], in assay [7] and in assay [8] was “inactive” each time. The viability in assay [3] was 96.4%. The Potency in assay [4] is 18.6 µM (active).
Turning to `FC(F)c1nc2ccccc2n1-c1nc(N2CCOCC2)nc(N2CCOCC2)n1`, in assay [1], the activation is 43.2% and 24.1%. For the same molecule, in assay [2], the Potency result is “inactive”. Also, the Potency in assay [3] is 3.72 µM (active); in assay [4], 0.235 µM (active); in assay [9], 0.209 µM (active).
In the case of `COc1cc(N2CCC(N)CC2)ccc1Nc1ncc(Cl)c(-c2c[nH]c3ccccc23)n1`, the Potency in assay [1] is 26.9 µM (active); in assay [3] it was 18.6 µM (active); in assay [4], 5.9 µM (active); in assay [9], 0.0661 µM (active); in assay [5] it was 1.32 µM (active); in assay [6] it was 1.48 µM (active). Further, the Potency was 8.33 µM (active) in assay [7] and 10.5 µM (active) in [8]. Further, the Potency result in assay [2] was “inactive”.
For the molecule `O=C1OCc2cc3cccc(O[C@@H]4O[C@H](CO)[C@@H](O)[C@H](O)[C@H]4O)c3c(O)c21`, the activation in [1] is -11.5%. The Potency in [10] was 13.9 µM (active).
Take `Cc1cc2c(N3CCCC3)nc(N3CCCC3)nc2n1C`: the activation in assay [1] is -16.7%. The results for the Potency in [10] and in assay [12] were 14.2 µM (active) and 11.3 µM (active), respectively. Also, the Potency entry in assay [11] was “inactive”.
`C/C=C/C=C/C(CC(=O)O)Nc1ccc(C=O)cc1` (stereo not drawn): the activation in assay [1] is -13.7%. The Potency is 12.7 µM (active) in assay [10] and 2.01 µM (active) in [12]. The Potency result in [11] is “inactive”.
`O=c1c(-c2ccc(O)cc2)coc2cc(O[C@@H]3O[C@H](CO)[C@H](O)[C@H](O)[C@H]3O)ccc12`: the activation in assay [1] is 8.65%. Also, in assay [13], the Potency entry is “inactive”.
As to `CN1CCc2c(n(Cc3ccc(C(=O)NO)cc3)c3ccccc23)C1`, in assay [1], the activation was 23.6%. Besides, the Potency result in assay [2] and in assay [6] was “inactive” each time.
On to `Cn1nc(-c2ccc(C(F)(F)F)cc2)nc2c(=O)n(C)c(=O)nc1-2`, for which the Potency in [1] was 4.78 µM (active); in assay [13], 2.51 µM (active).
For `CC1=C(C(=O)OC2CCCCC2)C(c2ccc([N+](=O)[O-])cc2)C2=C(CC(C)(C)CC2=O)N1` (stereo not drawn), the activation in [1] was 7.16%. Moreover, the Potency was 2.25 µM (active) in assay [10], 5.62 µM (active) in [13], 7.08 µM (active) in assay [11] and 10.1 µM (active) in assay [12].
Take `Cc1nc2ccc(-n3ncc(C(=O)c4cc5ccccc5[nH]4)c3N)cc2[nH]1`: the activation in assay [1] was 1.79%. Further, the Potency entry in [2] and in [11] was “inactive” throughout. The Potency in assay [8] is 16.6 µM (active).
For `COc1cc(N2CCN(C)CC2)ccc1Nc1nccc(-c2cn(C)c3cnccc23)n1`, the Potency in assay [1] is 26.9 µM (active); in [3] it was 20.9 µM (active); in assay [4] it was 14.8 µM (active); in assay [9], 0.372 µM (active); in assay [5] it was 13.2 µM (active); in [6] it was 6.61 µM (active). Besides, the Potency in assay [7] is 13.2 µM (active); in assay [8] it was 14.8 µM (active). Besides, the Potency result in [2] is “inactive”.
Take `CC(C(=O)O)c1ccc2c(c1)[nH]c1ccc(Cl)cc12` (stereo not drawn): the activation in assay [1] was 8.47% and -3.82%. In addition, the Potency is 15.9 µM (active) in assay [10] and 6.34 µM (active) in assay [14]. Further, the Potency entry in assay [13] and in [11] was “inactive” throughout.
With `CNC(=O)c1c(F)cccc1Nc1nc(Nc2cc3c(cc2OC)CCN3C(=O)CN(C)C)nc2[nH]ccc12`, the activation in assay [1] was 42.7%. Further, the Potency entry in assay [2] was “inactive”. Besides, the Potency in [3] was 8.33 µM (active); in [4], 9.34 µM (active); in [9], 7.42 µM (active); in assay [5], 6.61 µM (active); in assay [6] it was 8.33 µM (active); in assay [8], 7.42 µM (active).
For `CCCCOc1ccc(C(=O)Nc2ccc(F)cc2F)cc1`, the activation in assay [1] is -9.74% and -2.39%. Further, the Potency result in assay [2], in [5], in [6], in [7] and in assay [8] was “inactive” in each case.
With `Cc1cc(O)cc(Oc2cc(C)c(C(=O)O)c(O)c2)c1`, in assay [1], the activation is -7.63%. Also, the Potency in [10] was 22.5 µM (active); in assay [12], 17.9 µM (active).
With `O=C(/C=C/c1cccc(S(=O)(=O)Nc2ccccc2)c1)NO`, the Potency in assay [1] is 5.44 µM (active); in assay [3], 0.263 µM (active); in [4], 0.742 µM (active); in assay [9], 0.296 µM (active); in assay [5] it was 0.934 µM (active); in [6], 0.742 µM (active). Besides, the Potency in assay [8] was 1.05 µM (active). The Potency result in [2] is “inactive”.
Take `C=CC(=O)N1CC(N2CCN(C(=O)CNc3cc(C4CC4)c(Cl)cc3O)CC2)C1`: in assay [1], the activation was 10%. Besides, the Potency in [10] was 4 µM (active); in assay [13], 10 µM (active); in assay [11], 2.51 µM (active); in assay [12], 22.5 µM (active).
For the molecule `NC(=O)c1noc([C@H](CCCC2CCCCC2)CC(=O)NO)n1`, in assay [1], the activation was -7.14%. Further, the Potency entry in assay [2] is “inactive”. Further, the Potency in assay [3] is 5.9 µM (active); in assay [5], 2.95 µM (active); in assay [6], 5.25 µM (active); in assay [7], 3.72 µM (active); in assay [8] it was 6.61 µM (active).
Turning to `COc1ccccc1C(=O)Nc1cc2c(cc1N1CCCC1)n(C)c(=O)n2C`, in assay [1], the activation was -44.7%. The Potency result in assay [2] is “inactive”. In addition, the values for the Potency in [9] and in assay [5] were 16.6 µM (active) and 26.3 µM (active), respectively.
Consider `N#Cc1cccc(-c2c[nH]c3ncnc(N4CCOCC4)c23)c1`, for which, in assay [1], the activation is -5.36%. Also, the Potency result in [2], in assay [11] and in assay [8] was “inactive” in each case. Besides, the Potency in assay [7] was 18.6 µM (active).
